An excerpt weighted towards active compounds, which were near 11% of everything screened.
3T3 cytotox – NIH 3T3 cell cytotoxicity | Potency, µM (doses to about 96.7 µM), hits mostly inhibitors | NIH 3T3 viability, CellTiter-Glo ATP luminescence, 48-72 h | 4.3% of 94,000 active; further: nearly all actives have a fitted effect of over 55% in size
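NIH 3T3 cells at 400 cells/well received 23 nL of compound by pintool and were incubated 48 or 72 h at 37 °C. Viability was read as ATP-coupled CellTiter-Glo luminescence.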
FLuc inh – inhibitors of firefly (Photinus pyralis) luciferase; AID 1347043; Potency, µM (series often up to 115 µM), most hits filed as inhibitors; P08659; purified P. pyralis luciferase, luminescence, biochemical; 2.5% of 76,000 active; further: nearly all actives have a fitted effect of over 65% in size
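Inhibitors were tested against purified firefly luciferase in a biochemical, low-substrate format (both substrates at 10uM) and luminescence measured with a CCD imager.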
HEK cytotox – kills HEK 293 cells; HEK 293 viability, ATP luminescence (CellTiter-Glo), 48-72 h; Potency, µM (series often up to 115 µM), most hits filed as inhibitors; 6.6% of 94,000 active; AID 1345083; further: nearly all actives have a fitted effect of over 60% in size
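Luminescence from cellular ATP, measured with CellTiter-Glo, indicates HEK 293 viability. Cells plated at 250 cells/well are treated with compound for 48 or 72 hr at 37 degree Celsius before reagent addition.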
hNpr1 antagonist – antagonists of human natriuretic peptide receptor Npr1; P16066; HEK293 hNpr1 GloSensor cGMP, ANP-stimulated luminescence; Potency, µM (doses to about 46.3 µM), actives largely listed as inhibitors; 1.6% of 76,000 active; calls by dose curve; further: nearly all actives have a fitted effect of over 60% in size
Target sequence (P16066 whole entry, looked up): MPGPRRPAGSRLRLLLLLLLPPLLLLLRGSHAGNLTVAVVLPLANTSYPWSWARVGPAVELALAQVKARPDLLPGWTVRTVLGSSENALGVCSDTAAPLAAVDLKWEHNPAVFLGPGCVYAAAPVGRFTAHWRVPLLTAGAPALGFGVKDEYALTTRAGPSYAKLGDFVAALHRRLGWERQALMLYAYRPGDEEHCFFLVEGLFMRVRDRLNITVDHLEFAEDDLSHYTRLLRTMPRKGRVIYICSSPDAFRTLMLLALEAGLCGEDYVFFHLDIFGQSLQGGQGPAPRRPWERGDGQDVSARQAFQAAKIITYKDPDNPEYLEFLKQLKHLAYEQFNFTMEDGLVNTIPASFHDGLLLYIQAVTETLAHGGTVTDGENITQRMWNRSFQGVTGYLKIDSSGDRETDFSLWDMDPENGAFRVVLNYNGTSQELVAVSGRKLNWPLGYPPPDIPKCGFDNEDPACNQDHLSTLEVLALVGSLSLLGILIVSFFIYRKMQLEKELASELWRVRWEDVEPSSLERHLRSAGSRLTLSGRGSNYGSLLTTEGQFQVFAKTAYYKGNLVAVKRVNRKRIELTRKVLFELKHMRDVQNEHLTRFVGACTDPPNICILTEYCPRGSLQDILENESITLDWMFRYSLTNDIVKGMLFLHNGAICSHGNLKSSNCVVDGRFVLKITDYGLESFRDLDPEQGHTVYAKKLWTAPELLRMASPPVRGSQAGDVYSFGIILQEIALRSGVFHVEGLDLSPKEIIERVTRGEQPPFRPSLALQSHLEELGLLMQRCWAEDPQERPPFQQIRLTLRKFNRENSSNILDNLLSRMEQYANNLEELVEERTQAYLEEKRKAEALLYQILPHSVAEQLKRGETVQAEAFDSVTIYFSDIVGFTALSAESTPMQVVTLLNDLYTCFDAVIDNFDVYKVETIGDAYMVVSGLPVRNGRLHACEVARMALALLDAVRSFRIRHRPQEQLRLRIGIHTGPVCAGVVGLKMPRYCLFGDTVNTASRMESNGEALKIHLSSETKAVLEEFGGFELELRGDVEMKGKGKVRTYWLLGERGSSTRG
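HEK293 cells stably expressing human Npr1 and cGMP GloSensor pGS-40F, loaded 2 h with 2% GloSensor reagent, given compound 30 min at room temperature. Luminescence read before and 20 min after 0.1 nM hNppA.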
Hits are given with their value. Unless noted, the call rests on the fitted dose curve; in most records, active means well fitted curve in the direction sought with a large enough effect; inconclusive means small, poorly fitted or top-dose-only effect, or another doubt; inactive means no such curve, though single readings can be large; an effect the other way counts as inactive or inconclusive.

Screening Cc1noc(C)c1-c1cc2c(cc(C)n2C)c(-c2cccnc2)n1 returned 3T3 cytotox inconclusive, FLuc inh inactive, HEK cytotox inconclusive and hNpr1 antagonist inactive.
For CC(C)(C)C(=O)N1CCC2(CC1)CC(=O)N(c1ccccc1)c1ccccc1O2 the results were 3T3 cytotox inactive, FLuc inh inactive, HEK cytotox inconclusive and hNpr1 antagonist inactive.
For CC(=O)N1CCN(C(=O)c2ccc3nc(-c4ccnc(Cl)c4)oc3c2)CC1 the results were 3T3 cytotox inactive and HEK cytotox inactive.
O=C(NCc1cccc(F)c1)c1nc2c(o1)CCN(CC1CCCC1)CC2 was read as 3T3 cytotox inconclusive, FLuc inh inactive, HEK cytotox inactive and hNpr1 antagonist inactive.
For O=C(NC1CC1)c1nc2cccnc2n(C2CC2)c1=O the results were 3T3 cytotox inactive and HEK cytotox inactive.
For O=C(c1nnc(COc2ccc(F)c(F)c2)n1-c1ccccc1)N1CCC[C@@H]1c1cccc(F)c1 the results were 3T3 cytotox 10µM, FLuc inh inactive, HEK cytotox inconclusive and hNpr1 antagonist inactive.
For Cc1ccc(C(=O)Nc2ccc3c(N4CCOCC4)ncnc3c2)cc1 the results were 3T3 cytotox inconclusive, FLuc inh 16µM, HEK cytotox inconclusive and hNpr1 antagonist inactive.
Screening O=C(NC1CC1)c1ccccc1OCC1CCCN(Cc2cccc3[nH]ccc23)C1 (centres undefined) returned 3T3 cytotox inactive, FLuc inh inactive, HEK cytotox 35µM and hNpr1 antagonist inactive.
For COc1ccc(-c2cc(-c3ccc(CO)cc3)cn3cncc23)cc1 the results were 3T3 cytotox inconclusive, FLuc inh inactive, HEK cytotox 79µM and hNpr1 antagonist inactive.
CC(=O)N1CCCC(C(=O)N2CCC(c3nc4ncccc4[nH]3)C2)C1 (centres undefined) was read as 3T3 cytotox inactive and HEK cytotox inactive.
For O=C(c1cnccn1)N1CCCC(n2cc(-c3nc(-c4ccccc4)no3)nn2)C1 (centres undefined) the results were 3T3 cytotox inactive, FLuc inh inactive, HEK cytotox inactive and hNpr1 antagonist inactive.
Screening COc1ccc(CC(=O)N2CCc3nc(C(C)C)nc(-c4ccc(O)cc4)c3CC2)cc1 returned 3T3 cytotox inconclusive and HEK cytotox inactive.
CN(C)c1ccc(CN2CCC3(CC2)COc2ccccc2C(=O)N3)cc1 was read as 3T3 cytotox 22µM, FLuc inh inactive, HEK cytotox inconclusive and hNpr1 antagonist inactive.
CN(Cc1cccc(C(F)(F)F)c1)Cc1cncs1 was read as 3T3 cytotox inactive and HEK cytotox inactive.
COc1cccc(-c2ccc(CN3CCCC(NC(=O)c4ccccc4C)C3)cc2)c1 (centres undefined) was read as 3T3 cytotox 40µM and HEK cytotox 22µM.
Screening Cc1nn(-c2ccccc2)c(C)c1[C@@H]1C=C[C@@H](NC(=O)CCCC(=O)O)C1 returned 3T3 cytotox inactive, FLuc inh inactive, HEK cytotox inactive and hNpr1 antagonist inactive.
For CC(C)C[C@@H]1N[C@H](C(=O)NCc2ccc(C(F)(F)F)cc2)Cc2c[nH]c3cccc1c23 the results were 3T3 cytotox 28µM, FLuc inh inactive, HEK cytotox 32µM and hNpr1 antagonist inactive.
For O=c1n(-c2ccc(Cl)cc2)nc2n1CCN(Cc1cccnc1)C2 the results were 3T3 cytotox inactive and HEK cytotox inconclusive.
CCN1c2cc(C(=O)Nc3ccc(F)c(C)c3)ccc2C(=O)N2CCCCCC21 (centres undefined) was read as 3T3 cytotox inconclusive, FLuc inh inactive, HEK cytotox 40µM and hNpr1 antagonist inactive.
`O=C(NCCc1ccccn1)c1nc(-c2ccccc2)cc2[nH]ccc12` gave 3T3 cytotox inconclusive, FLuc inh inconclusive, HEK cytotox 79.4µM and hNpr1 antagonist inactive.
For COc1cc(NC(=O)Cn2ccn3nc(-c4ccccc4)c(CO)c3c2=O)cc(OC)c1OC the results were 3T3 cytotox inconclusive, FLuc inh inactive, HEK cytotox 32µM and hNpr1 antagonist inactive.
For CC1=C[C@@H](CN2CCN(C)CC2)[C@H](C(C)C)C[C@H]1Cc1nnc(-c2ccc(C)cc2)o1 the results were 3T3 cytotox 22µM, FLuc inh inactive, HEK cytotox 28µM and hNpr1 antagonist inactive.
Screening Cc1noc2c(-c3cccnc3)cc(-c3cccs3)nc12 returned 3T3 cytotox inconclusive, FLuc inh inactive, HEK cytotox inconclusive and hNpr1 antagonist inactive.
For COCCCn1c(=O)c(C(=O)NCC(F)(F)F)nc2cccnc21 the results were 3T3 cytotox inactive and HEK cytotox inactive.
COc1ccc(Nc2ccnc(N3CCCC(C(=O)NCc4cccs4)C3)n2)cc1 (centres undefined) was read as 3T3 cytotox 35.5µM and HEK cytotox 35.5µM.
For COc1ccc(Nc2cc3c(cn2)NCCN(Cc2ccccc2)C3)cn1 the results were 3T3 cytotox inconclusive, FLuc inh inactive, HEK cytotox inconclusive and hNpr1 antagonist inactive.

Assay outcomes as filed in PubChem.
